# Bioassay records from PubChem.
# TbPYK inhibitor – blocks Trypanosoma brucei pyruvate kinase; Potency, µM (highest dose often 76.8 µM), actives largely listed as inhibitors; 410,000 compounds, 0.12% hits; AID 624173; Q57TT1; TbPYK enzyme, Kinase-Glo Plus ATP luminescence, 45 min; further: nearly all actives have a fitted effect of over 50% in size
#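 T. brucei PYK with substrate was exposed to pin-transferred compounds across a concentration series, then started with 130 uM ADP (final). After 45 min at room temperature, Kinase-Glo Plus luminescence was read, normalized and curve-fitted.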
# Sm TGR inh – blocks Schistosoma mansoni thioredoxin glutathione reductase. Q962Y6. purified TGR, DTNB reduction, TNB absorbance 405 nm. Potency, µM (highest dose often 114 µM), actives largely listed as inhibitors. 360,000 compounds, 3% hits. AID 485364; further: nearly all actives have a fitted effect of over 60% in size
#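 Kinetic colorimetric format: TGR-catalysed, NADPH-driven DTNB reduction monitored via TNB absorbance. Enzyme dispensed at 20 nM; compound exposure 15 min at room temperature before reaction start.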
# FMDV antiviral – antivirals against foot and mouth disease virus; FMDV antiviral cell-based qHTS; Potency, µM (titrated, usually from 57.9 µM), most hits filed as inhibitors; 410,000 compounds, 1.2% hits; calls by dose curve; tested in HEK293T cells; further: read-out not given here; nearly all actives have a fitted effect of over 45% in size
# Giardia FBPA inh – Giardia lamblia aldolase inhibition | purified Giardia FBPA | A8B2U2 | AID 2451 | Potency, µM (doses to about 59.6 µM), most hits filed as inhibitors | 290,000 compounds, 0.71% hits; further: nearly all actives have a fitted effect of over 55% in size
# Target sequence (A8B2U2 whole entry, looked up): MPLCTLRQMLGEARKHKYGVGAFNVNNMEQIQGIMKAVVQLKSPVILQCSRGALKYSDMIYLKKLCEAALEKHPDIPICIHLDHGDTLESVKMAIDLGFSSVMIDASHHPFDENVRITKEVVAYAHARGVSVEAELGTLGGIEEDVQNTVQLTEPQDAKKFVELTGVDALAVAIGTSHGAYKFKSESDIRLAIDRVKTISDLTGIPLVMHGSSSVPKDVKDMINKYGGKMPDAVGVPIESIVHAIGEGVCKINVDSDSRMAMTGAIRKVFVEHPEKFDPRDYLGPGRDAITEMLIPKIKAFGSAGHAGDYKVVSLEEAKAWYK
#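 40 nM FBPA preincubated 10 min at RT with compound (up to 57.5 uM final), then substrate plus GAPDH/TPI/NAD/arsenate coupling and diaphorase/resazurin added. Fluorescence read after 20 min at RT, 525/598 nm.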
# HCMV antiviral – inhibitors of human cytomegalovirus; HFF cells, HCMV-luciferase reporter, 72 h; active compounds read low; activity change, negative = inhibition, % at 57.5 µM; 410,000 compounds, 4.5% hits; AID 1259415; in the data active means activity change below about -60%; inconclusive means no clear call, values can overlap the other calls; inactive means above about -39%
#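 Luciferase read-out from HCMV-luciferase-infected HFFs (MOI 1 PFU/cell) 72 h post infection at 37C; compounds added after 16 h cell attachment; activity normalized between buffer-only basal and Salinomycin (10uM) inhibitor controls.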
# RE007 growth inh – less growth of the S. pombe RE007 Vpr strain. S. pombe RE007 Vpr strain, BacTiter-Glo ATP luminescence, 24 h. Potency, µM (top dose mostly 92.2 µM), usual class: inhibitors. 360,000 compounds, 0.21% hits; active means well fitted falling curve with a large enough effect; inconclusive means small, poorly fitted or top-dose-only effect; inactive means no such curve, though single readings can be large or run the other way; further: nearly all actives have a fitted effect of over 50% in size
#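 Fission yeast strain RE007, carrying one chromosomally integrated HIV-1 vpr copy, was seeded at OD 0.01 in PMG+AL medium with 23 nL pinned compound. After 24 h at 30 °C and 99% humidity, viability was read by BacTiter-Glo luminescence.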
# A number is an active result; n = inactive; u = inconclusive; x = no result shown; ! = not active in a repeat; [ ] = remark or other dose. The list is not random: actives were taken first. Their share in the collection is about 7.7%. Unless noted, the call rests on the fitted dose curve; in most records, active means well fitted curve in the direction sought with a large enough effect; inconclusive means small, poorly fitted or top-dose-only effect, or another doubt; inactive means no such curve, though single readings can be large; an effect the other way counts as inactive or inconclusive.
SMILES,TbPYK inhibitor,Sm TGR inh,FMDV antiviral,Giardia FBPA inh,HCMV antiviral,RE007 growth inh
CCOc1ccc(CNc2cc(C)nc3nc(-c4cccc(C)c4)nn23)cc1OC,n,u,n,x,n,x
COc1ccc(Br)cc1C1Nc2cccc3cccc(c23)N1,n,u,n,n,n,n
CCOc1cccc(C(=O)NC(=S)Nc2cccc(C)c2)c1,n,u,n,n,-99,n
CCCN(CC)c1ncnc2[nH]ncc12,n,x,n,x,-65,n
CN(C)CCNC(=O)c1cccc(-c2cnc3c(NC=O)cc(-c4cccc(F)c4)cn23)c1,n,x,n,x,-87,n[18.4 µM]
CCN(CC)C(=O)CSc1nc2cc3c(cc2c(=O)n1Cc1ccc(C(=O)NCCc2ccc(OC)c(OC)c2)cc1)OCO3,n,n,n,x,-83.4,x
O=C(NCCCn1ccnc1)C(=O)NCc1ccc(Cl)cc1,n,n,n,n,n,n
CCOc1ccccc1NC(=O)Cc1coc2c(C)c(C)ccc12,n,n,u,x,n,x
C[C@@H]1CN([C@H](C)CO)S(=O)(=O)c2ccc(Br)cc2O[C@@H]1CN(C)C(=O)Nc1ccc(C(F)(F)F)cc1,n,x,n,x,n,n
Cc1nc(C2CCC3C4CCC5=CC(=O)CC[C@]5(C)C4CC[C@]23C)cs1 (stereo partly specified),x,n,x,n,-91,x
CCOc1ccccc1Oc1nc(C)nc2c1oc1ccccc12,n,n,n,x,n,x
O=c1[nH]c2ccccc2n1C1CCN(C(c2cccs2)c2nnnn2Cc2ccccc2)CC1 (stereo unspecified),n,x,n,x,-95.9,n
CCCOc1ccc(CN(C(=O)c2nc(SC(C)C)ncc2Cl)C2CCS(=O)(=O)C2)cc1 (stereo unspecified),n,n,n,x,-63,x
CC1=C(C(=O)Nc2ccc(F)cc2F)C2(CCN(C(C)C)CC2)OC1=O,n,n,n,x,n,x
Cc1ccc(-c2cccc(CN3CCN(C(C)C)C(CCO)C3)c2)o1 (stereo unspecified),n,35µM,n,n,n,n
Nc1nc(N)c(-c2ccccc2)s1,n,x,x,x,x,x
COc1cc(C)nc(OCCNC(=O)COc2ccc(Cl)cc2Cl)n1,n,n,n,n,-60.4,n
O=C1CC2(CCCCC2)CC(=O)N1CCc1ccccc1,n,x,n,x,n,n
CN(C)CC(O)CN1C(=O)N(CN2C(=O)N(CC(O)CN(C)C)C(=O)C2(C)C)C(C)(C)C1=O (stereo unspecified),n,n,n,n,-61.9,n
Cc1ccc(S(=O)(=O)/N=C(\CN2CCOCC2)N2CCCC2)cc1,n,n,x,n,n,n
Cc1ccc(CNc2ccc([N+](=O)[O-])cc2C(N)=O)cc1,n,n,n,x,n,n
COc1cccc(N2C(=O)CC(N3CCC(C(N)=O)(N4CCCCC4)CC3)C2=O)c1 (stereo unspecified),n,18µM,n,n,n,n
Cc1ccc2oc(=O)c3c4cc(O)c(O)cc4oc3c2c1,x,x,x,n,x,x
CC(Cc1ccccc1Sc1ccccc1)N(C)C (stereo unspecified),n,n,n,n,-63,n
C[C@@H]1ON(C)[C@H]2C[C@H]3c4[nH]c5c(-c6ccc(C(F)(F)F)cc6)cccc5c4CCN3C(=O)[C@@H]12,x,x,x,x,n,x
SMILES,TbPYK inhibitor,Sm TGR inh,FMDV antiviral,Giardia FBPA inh,HCMV antiviral,RE007 growth inh
CC1=NN(c2ccccc2)C(=O)C1C(=S)SC1CC(=O)NC1=O (stereo unspecified),n,x,n,x,-87.7,n
O=C(O)CC/C(=N\Nc1ccc([N+](=O)[O-])cc1S(=O)(=O)N1CCOCC1)c1cccs1,n,40µM,n,n,n,n
Cc1nc2scc(C)n2c(=O)c1S(=O)(=O)Nc1ccc(N2CCN(S(C)(=O)=O)CC2)cc1,n,n,u,n,-83.4!,n
COCCn1c(=O)c(-c2cccs2)nc2cnc(Nc3ccccc3)nc21,n,x,n,n,x,x
CN(C)c1ncc2nc(-c3ccccc3)c(=O)n(-c3ccccc3)c2n1,x,x,n,n,x,x
Cc1cc(C)cc(NC(=O)Cn2c3ncccc3c(=O)n2-c2ccc(C)c(C)c2)c1,n,n,n,x,n,x
CNC(=O)c1ccc(CSc2nc3cccnc3n2Cc2cccc(F)c2)cc1,n,n,n,x,n,x
COc1ccc(Br)cc1Cn1nnc(C(=O)Nc2ccc(C)cc2C)c1N,n,n,n,x,-74.0,x
COc1ccc(N2C(=O)CC(N3CCCC4CCCCC43)C2=O)cc1 (stereo unspecified),n,11µM,n,n,n,7.1µM
CC(C)OC(=O)c1cc(C(=O)OC(C)C)cc([N+](=O)[O-])c1,n,x,x,x,x,x
CO[C@@H]1[C@@H]2OP(=O)(O)OC[C@H]2O[C@H]1n1c(Sc2ccc(Cl)cc2)nc2c(N)ncnc21,x,x,x,n,x,x
CCOC(=O)c1[nH]c2ccccc2c1NC(=O)c1c(F)cccc1F,n,n,n,x,n,x
O=C(NCC(c1ccco1)N1CCc2ccccc2C1)c1cccc([N+](=O)[O-])c1 (stereo unspecified),n,40µM,n,x,n,n
CCOC(=O)Cc1csc(NC(=O)CS(=O)(=O)Cc2ccccc2)n1,n,n,n,n,n,n
Clc1ccc(COC(Cn2ccnc2)c2ccc(Cl)cc2Cl)cc1 (stereo unspecified),n,n,31.6µM!,n,n,u
COc1ccc(CCN=C(N)C(C)c2ccccc2)cc1OC (stereo unspecified),n,n,n,n,n,n
O=C1c2cccc3cccc(c23)C(=O)N1CCN1CCN(CC(O)COc2ccc3ccccc3c2)CC1 (stereo unspecified),n,n,u,n,-63,n
Cc1sc2nc(CN3CCOCC3)nc(NS(=O)(=O)c3cc(Cl)ccc3Cl)c2c1C,n,n,n,x,-106,n
CN(C)CCNc1oc(COc2cccc(Cl)c2)nc1C#N,n,35µM,n,n,n,n
Cc1ccc(C(=O)O/N=C(\N)c2ccccn2)cc1C,u,n,n,n,u,n
CSc1ccc(C2c3c(oc4cc(C)cc(C)c4c3=O)C(=O)N2CCO)cc1 (stereo unspecified),n,n,n,x,n,x
COCCn1c(C)cc(C(=O)CSc2nc3ccccc3s2)c1C,n,n,16µM,n,-83,n
